PubChem BioAssay AID2825 (Sanford-Burnham Center for Chemical Genomics, 2010)
The campaign covered roughly 330,000 compounds. About 1,300 (0.39%) were called active. The sample holds actives, similar compounds and a random draw of the others, so the mix is not that of the screen.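 The calls were made as follows: active = inhibition of 50% or more; inactive = inhibition below 50%.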

Assay: NALP3 inflammasome inhibitors in reconstituted yeast, primary screen, luminescence, uHTS (AID 2825);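 also: plate controls were induced DMSO wells for no effect and uninduced yeast grown without galactose for full effect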
Conditions: Yeast reconstituted NLRP3/ASC/caspase-1, beta-gal luminescence, 24 h; at 10 µM; stronger effect = higher value

inhibition, active:
O=[N+]([O-])c1c(NCCO)cc(Sc2nc3ccccc3s2)c2nonc12 55.2%
CCc1noc(C)c1C(=O)Nc1nc2ccc(OC)cc2s1 70.8%
Cc1ccc(OCc2nc3ccccc3n2C)cc1 62.3%
CC(C)C(=O)N1CCN(CCN=CC2=C(O)CC(c3ccco3)CC2=O)CC1 (stereo unspecified) 60.8%
O=C1C=C(c2ccc(Cl)cc2)C(=O)N1Nc1ccccc1 74.6%
O=C1CSC(=S)N1c1ccc(O)cc1 81.7%
Cc1ccc(CSc2nsc(C)c2C#N)cc1 63.5%
Cc1ccc(OCc2nc(C#N)c(N3CCCC3)o2)cc1 63%
CC(C)C(=O)Nc1ccc2c(c1)oc1ccccc12 56.7%
CN(C)c1ccnc2sc(C(=O)c3ccccc3)c(N)c12 64.4%
CCCN(CC1CC1)C(=S)NC(=O)c1ccccc1Br 50.5%
CCCCCCC12CCC(C(=O)O)(CC1)CC2 54.3%
CC1(C)CCSC(/C=C/c2ccccc2)=N1 85.7%
CCc1cc(C(=O)Nc2nnc(C3CC3)s2)sc1C 52%
O=C(Nc1ccc(Oc2ccccc2)cc1)c1ccco1 50.8%
CC(=O)[C@@]12O[C@@H]1C[C@H]1[C@@H]3CC[C@H]4C[C@@H](O)CC[C@]4(C)[C@H]3CC[C@@]12C 58.4%
CCOC(=O)c1c(C)[nH]c(C(=O)COc2ccc3c(c2)OCO3)c1C 79.9%
Cc1ccnc(Nc2nc3ccccc3s2)n1 53.7%
COc1ccccc1OCc1nc2ccccc2s1 59.6%
Cn1c(=O)c(C(=O)Nc2ncccn2)c(O)c2ccccc21 50.1%
COc1cc(N2C(=O)CSC2=S)cc(OC)c1OC 58.3%
Fc1ccccc1-c1cc2cc3c(cc2cn1)OCO3 57.2%
CCCNc1ncnc2sc(C)c(C)c12 55.9%

inhibition, inactive:
COCCNC(=S)N1CCN(C)CC1 5.02%
COc1cccc(C(=O)Oc2cc(C)[nH]c(=O)c2[N+](=O)[O-])c1 16%
Cc1ccc(C)c(N2CCN(C(=O)Cn3ncn4cccc4c3=O)CC2)c1 -5.29%
CC(CCc1ccc(O)cc1)NCc1ccc(Cl)cc1Cl (stereo unspecified) 21.7%
CCn1c(=S)sc2c(=O)n(CC(=O)Nc3ccc(OC)cc3)c(C)nc21 18.2%
COc1ccc(S(=O)(=O)NCc2cccnc2)cc1NC(=O)c1ccc(C)cc1 9.95%
CC1CCN(S(=O)(=O)c2ccc3[nH]c(=O)ccc3c2)CC1 18.1%
O=C(c1[nH]ncc1-c1ccc(Cl)cc1)C1CO1 (stereo unspecified) 2.92%
Cc1cc(NC(=O)c2ccc(F)cc2)ccc1NC(=O)c1ccco1 12.3%
Cc1onc(-c2ccccc2Cl)c1C(=O)OCc1nnc(-c2ccccc2)o1 27.8%
C=CCn1c(SCC(N)=O)nnc1-c1cc2c(s1)CCC(CC)C2 (stereo unspecified) 4.35%
CCc1ccc(-c2nnn(Cc3nc4ccccc4s3)n2)cc1 31.8%
CCN(CC)C(=O)c1sc2nc(-c3ccccc3)ccc2c1N 20.7%
CC(C)C[C@H](NC(=O)NCCc1ccc(Cl)cc1)C(=O)O 2.68%
Cc1[nH]c(=O)c(C(=O)/C=C/c2ccccc2)c2c1CCCC2 28.3%
COc1ccc(CC(=O)Nc2sc(Cc3ccccc3)c(C)c2C(N)=O)cc1 25.1%
Cc1ccc(-n2cnc3ncnc(-c4ccccc4)c32)cc1 7.02%
COCCNC(=O)CCCn1c(=O)c2ccccc2n(Cc2cccc([N+](=O)[O-])c2)c1=O -0.805%
CCNC(=O)c1cccc(NC(=O)C2CC(=O)N(CCc3ccccc3)C2)c1 (stereo unspecified) 0.384%
CC1CC(C)CN(S(=O)(=O)c2cccc3nonc23)C1 (stereo unspecified) 25%
Cc1cc(C(=O)OCC(=O)Nc2nccs2)c2ccccc2n1 10.4%
O=C(c1ccccc1)c1cc(-c2ccccn2)c(N2CCOCC2)s1 -6.23%
COC(=O)CN1C(=O)[C@H]2[C@@H](/C=C/c3ccccc3)N3C(=O)CN(CC4CC4)C(=O)[C@@]3(Cc3ccccc3)[C@H]2C1=O 1.91%
OCCC1CN(Cc2cnc(-c3ccccc3)s2)CCN1CCc1ccccc1 (stereo unspecified) 1.33%
CCN1CCN(c2sc(S(C)(=O)=O)nc2S(=O)(=O)c2ccc(Cl)cc2)CC1 2.79%
CC(C(=O)N=Nc1c(O)n(C)c2ccc(Br)cc12)n1cnc2ccccc2c1=O (stereo unspecified) 7.45%
S=C(Nc1cccc(Cl)c1)Nc1ccc2c(c1)OCCO2 15%
CC(OC(=O)c1cc2ccccc2[nH]1)C(=O)N(C)c1ccccc1 (stereo unspecified) -0.144%
Cc1cc(Cl)nc(NC(=O)Nc2cccc(Cl)c2)n1 25.9%
COCCn1c(=O)[nH]c2cc(C(=O)NCc3cccnc3)ccc2c1=O -3.21%
FC(F)(F)c1cccc(NC(=S)Nc2cccc(Cl)c2)c1 2.63%
CC(Oc1ccc2c(-c3ccccc3)cc(=O)oc2c1)C(=O)NC(Cc1c[nH]c2ccccc12)C(=O)O (stereo unspecified) 18.5%
Cn1c(COc2ccc(Cl)cc2)nc2ccccc2c1=O 35.3%
C=C(C)c1cccc(C(C)(C)NC(=O)NCCN(CC)CC)c1 5.58%
N#Cc1nc(COc2ccc(-c3ccccc3)cc2)oc1NCc1cccnc1 2.98%
COc1cnn(-c2ccc([N+](=O)[O-])cc2)c(=O)c1Cl -39.9%
CC(C)NS(=O)(=O)c1ccc(OCC(=O)NC2CCCCCC2)cc1 10.4%
Cc1nc2nc(CSc3nc4ccccc4s3)cc(=O)n2[nH]1 1.14%
O=C(O)CC1=C(Nc2ccccc2)C(=O)N(c2ccccc2)C1c1ccc(Cl)cc1 (stereo unspecified) 15%
CCOc1ccc(C2/C(=C(/O)c3ccc4c(c3)CC(C)O4)C(=O)C(=O)N2CCCn2ccnc2)cc1 (stereo unspecified) 15.6%
COCCN(C(=O)CC1CCCCC1)c1c(N)n(CC(C)C)c(=O)[nH]c1=O 6.27%
Cc1ccccc1S(=O)(=O)Cc1ccc(C(=O)NCCN2CCCCC2C)o1 (stereo unspecified) 13.3%
CC(=O)NC(CC(=O)Nc1ccc(S(=O)(=O)N2CCOCC2)cc1)c1ccccc1 (stereo unspecified) 8.22%
O=C(NNC(=O)c1ccco1)Nc1ccccc1 8.53%
Cc1ccc(-c2nnc(Nc3ccc(C(=O)N(C)C)cc3)c3ccccc23)cc1S(N)(=O)=O 15.1%
O=C(CCC(=O)OCc1ccc(Cl)cc1)Nc1ccccc1 21%
C=CCn1c(=O)c(C(=O)Nc2ncccc2O)c(O)c2ccccc21 22.7%
O=C(Nc1ccc(S(=O)(=O)N2CCCCC2)cc1)C1CCN(C(=O)c2ccc(F)cc2)CC1 8.87%
O=C(CNC(=O)c1ccc(Br)o1)Nc1ccccc1 22.4%
O=C(Nc1cc(S(=O)(=O)N2CCCCC2)ccc1Cl)C1COc2ccccc2O1 (stereo unspecified) 4.78%
CC1CCN(c2oc(-c3ccccc3F)nc2C#N)CC1 26.9%
O=C(/C=C/c1ccc(OCc2c(F)cccc2Cl)cc1)N1CCOCC1 28.2%
CCc1cc(-c2n[nH]c(=S)n2CC(C)C)cs1 29.7%
O=C(NC(=S)Nc1ncccn1)c1ccccc1Br 6.12%
Cn1c2ccccc2c2c(C(=O)N3CCN(c4ccc(F)cc4)CC3)cn(C3CCCC3)c(=O)c21 15.6%
CCCn1nc(C(=O)N2CCCc3ccccc32)c2ccccc2c1=O 12.6%
CC1CCN(C(=S)NC(=O)c2ccccc2Br)CC1 15.7%
COc1ccc(CNC(=O)COC(=O)/C=C/c2ccc(S(=O)(=O)N3CCOCC3)cc2)cc1 -4.76%
COCCNc1cc(-c2ccccc2)nc2cc(-c3cccc(F)c3)nn12 32.2%
O=C1CC2(CCCC2)C(=O)N1CN1CCN(S(=O)(=O)c2ccc(F)cc2F)CC1 20.4%
Cc1cccc(C(=O)OC(C)C(=O)NC2CCCc3ccccc32)c1O (stereo unspecified) 11.6%
CCC(=O)c1cc(F)ccc1OCC(=O)Nc1ccc2c(c1)OCCO2 26.6%
COc1ccc(Cc2nnc(N/N=C/c3ccccc3O)[nH]c2=O)cc1OC 9.67%
COc1cc(CNCc2ccc3c(c2)OCO3)c([N+](=O)[O-])cc1OC 20.4%
CCN(CC)C(=O)CSc1ncnc2c1cnn2-c1ccccc1 35.5%
O=C(OCc1cc2ccccc2[nH]c1=O)c1cccnc1 11.2%
CC(=O)N1CCN(CCN=CC2=C(O)CC(C)(C)CC2=O)CC1 32.1%
CC(=O)O[C@H]1CC[C@@]2(C)[C@@H](CC[C@@H]3[C@@H]2CC[C@]2(C)[C@@H](C(C)(C)O)C[C@@H]32)C1 32.9%
CCCCNC(=O)C1(O)c2ccccc2NC(=O)N1c1ccc(Cl)cc1 (stereo unspecified) 3.8%
CCOc1ccc(OCC)c(-c2c(=O)n(OCc3ccc(Cl)cc3)c3ccccc3[n+]2[O-])c1 3.29%
Cc1cc(C)c(C#N)c(SCc2ccc3c(c2)OCO3)n1 7.1%
O=C(c1cccc(S(=O)(=O)N2CCCC2)c1)N(Cc1ccco1)C1CCS(=O)(=O)C1 (stereo unspecified) 19.1%
O=C(CC(Cc1ccccc1)C(=O)O)NCCc1ccc2c(c1)OCO2 (stereo unspecified) 20.5%
Cn1c(N)c(C(=O)COC(=O)c2cccc(S(=O)(=O)N3CCOCC3)c2)c(=O)n(C)c1=O 3.26%
N#Cc1nc(Cc2cccc3ccccc23)oc1NCc1ccc2c(c1)OCO2 2.2%
O=C(c1ccncc1)N1CCN(S(=O)(=O)c2cc(C(F)(F)F)cc(C(F)(F)F)c2)CC1 6.83%
CC(C)n1c(-c2cccs2)nc2ccccc21 19%
O=C(COC(=O)c1cc[n+]([O-])cc1)Nc1ccc(Cl)c(C(F)(F)F)c1 -2.4%
CCOC(=O)C1=C(C)NC(C)=C(C(=O)OCC)C1C1=COCCO1 22.7%
O=C(Nc1ccccc1C(F)(F)F)c1cc(-c2ccc(O)cc2)on1 32%
O=C(c1ccc(S(=O)(=O)N2CCCC2)cc1)N1CCN(c2ccccc2F)CC1 11.6%
CC(C)(c1ccccc1)c1ccc(OCCN2CCCC2)cc1 31.2%
CN(c1ccccc1)S(=O)(=O)c1ccc2[nH]c(=O)[nH]c2c1 25.4%
O=C(CSc1nnc(-c2ccccc2O)o1)NC1CCCCC1 35.2%
COc1ccc2[nH]c(C(=O)Nc3ccccc3Cl)cc2c1 -3.34%
CN(Cc1nc2ccccc2s1)C(=O)c1ccc(F)cc1 14.9%
CCCN(CCc1ccccc1)C1CCc2c(O)cccc2C1 (stereo unspecified) 22.2%
CCOc1ccc(-n2c(SCC(=O)OC)nc3sc4c(c3c2=O)CCN(C)C4)cc1 -6.96%
COCCNC(=O)c1ccc2nc(Cc3ccc(OC)c(OC)c3)oc2c1 20.9%
Oc1ccc(/C=N/Nc2ccc(C(F)(F)F)cn2)cc1O 11.3%
Fc1ccc2cnc(-c3ccccc3)cc2c1 34.3%
CCOc1ccc(N2C(=O)CSC2=NC#N)cc1 11.9%
Cc1ccccc1C(=O)NC(=S)NC1CC1 -9.47%
